Screening results (PubChem)
Tau ThT inhib = tau fibrillization inhibition (ThT binding); P10636; recombinant tau K18 P301L, heparin-induced fibrillization, ThT fluorescence; Potency, µM (titrated, usually from 57.4 µM), inactives show at the highest dose activity, negative = inhibition, most hits filed as inhibitors; actives 2.1% (n = 270,000); note: nearly all actives have a fitted effect of over 55% in size
Target sequence (P10636 561-689 P618L limits assumed): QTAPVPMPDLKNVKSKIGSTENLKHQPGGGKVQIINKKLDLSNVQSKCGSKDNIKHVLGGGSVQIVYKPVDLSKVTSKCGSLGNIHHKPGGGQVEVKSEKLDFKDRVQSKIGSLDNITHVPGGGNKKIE
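Using a mix of unlabeled (15 uM) and Alexa 594-labeled (0.24 uM) tau K18 P301L, heparin-triggered fibrillization over 6 hr at 37 C was scored by ThT fluorescence.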
Tau fibril FP = inhibitors of human tau fibril formation | P10636 | K18 P301L tau heparin fibrillization, Alexa594 FP, 6 h | Potency, µM (highest dose often 57.7 µM), inactives show at the top dose activity, negative = inhibition, hits mostly inhibitors | actives 0.39% (n = 280,000); note: nearly all actives have a fitted effect of over 55% in size
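FP of Alexa 594-tau after heparin (20 uM) induction. Substrate: human K18 P301L, 15 uM unlabeled, 0.24 uM labeled. Buffer 100 mM sodium acetate pH 7. 6 hr, 37 C.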
Tau fluor cs = counter-screen for tau fibril formation inhibitors; actives 0.93% (n = 280,000); Potency, µM (titrated, usually from 57.7 µM), for the others: at the highest dose activity change, negative = decrease; tau K18 P301L Alexa594 fluorescence, heparin fibrillization; note: nearly all actives have a fitted effect of over 55% in size
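Human tau K18 P301L (15 uM unlabeled, 0.24 uM Alexa 594-labeled) in 100 mM sodium acetate pH 7 with 20 uM heparin, 6 hr at 37 C. ThT 30 uM added, 1 hr ambient; Alexa 594 FP and total fluorescence read at 555/632 nm.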
Gal4-VP16 FLuc = counter-screen for ROR gamma inhibitors: Gal4-VP16 reporter. Drosophila S2 Gal4-VP16 UAS-luciferase, luminescence, 20 h. Potency, µM (top dose mostly 53.6 µM), without a hit: at the top dose activity, negative = inhibition, actives largely listed as inhibitors. actives 3.5% (n = 310,000). AID 2546;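 note: Gal4-VP16 expression switched on by copper sulfate through the metallothionein promoter; nearly all actives have a fitted effect of over 50% in size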
RORgamma inh = ROR gamma (mouse) transcription inhibition; P51450; Drosophila S2 Gal4-RORgamma UAS-luciferase reporter, 20 h; Potency, µM (series often up to 53.6 µM), inactives show top-dose activity change, negative = inhibition, most hits filed as inhibitors; actives 5.4% (n = 310,000); AID 2551; note: nearly all actives have a fitted effect of over 60% in size
Target sequence (P51450 whole entry, looked up, the tested form may be a part): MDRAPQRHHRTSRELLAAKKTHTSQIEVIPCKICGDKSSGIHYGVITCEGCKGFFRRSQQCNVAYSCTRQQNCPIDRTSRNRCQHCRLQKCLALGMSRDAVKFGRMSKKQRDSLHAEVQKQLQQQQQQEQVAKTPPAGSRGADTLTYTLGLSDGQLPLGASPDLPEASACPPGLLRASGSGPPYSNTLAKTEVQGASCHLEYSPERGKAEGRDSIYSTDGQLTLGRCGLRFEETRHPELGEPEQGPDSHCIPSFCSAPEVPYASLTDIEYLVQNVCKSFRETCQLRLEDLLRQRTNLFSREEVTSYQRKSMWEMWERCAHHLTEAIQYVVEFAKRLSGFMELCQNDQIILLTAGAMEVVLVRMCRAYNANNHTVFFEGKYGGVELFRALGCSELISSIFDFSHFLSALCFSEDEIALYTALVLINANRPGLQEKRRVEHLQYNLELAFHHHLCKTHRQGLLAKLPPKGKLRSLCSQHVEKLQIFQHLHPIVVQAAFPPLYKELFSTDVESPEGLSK
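Compounds are pin-transferred onto Drosophila Schneider cells expressing a copper-inducible Gal4–ROR gamma transactivation domain fusion. After 1 hr, copper sulfate is added to 700 uM final; luciferase is read 20 hr later.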
* marks the source's active call; other numbers are inactive results; ? = inconclusive; · = not tested or not shown; [ ] = remark or other dose. Sampled rows, rich in hits. Any-hit rate of the full collection: about 7.3%. Calls come from the whole dose curve; as a rule, active = well fitted curve in the direction sought with a large enough effect; inconclusive = small, poorly fitted or top-dose-only effect, or another doubt; inactive = no such curve, though single readings can be large; an effect the other way counts as inactive or inconclusive. % is set by controls: 0 for no effect and ±100 for the full control effect; potency is the fitted concentration of half-maximal effect.

SMILES	Tau ThT inhib	Tau fibril FP	Tau fluor cs	Gal4-VP16 FLuc	RORgamma inh
COC(=O)c1c(SCC(=O)Nc2cccc(C(F)(F)F)c2)[nH]c2ccccc2c1=O	14µM*	-8%	16µM*[quencher]	·	·
O=C(Cn1cc([N+](=O)[O-])nc1[N+](=O)[O-])N1CCN(c2ccccc2)CC1	-26%	-11%	-23%	?	5.6µM*
CCNc1ncc2ncc(=O)n(C[C@H]3CCCO3)c2n1	·	·	·	-18%	-32%
COCCNCC(=O)Nc1ccc(C)c(S(=O)(=O)N2CCCCC2)c1	-7%	-7%	-14%	0%	12%
O=c1[nH]c(O)c(/C=C2\C=Nc3ccccc32)[nH]1	?	14%	-29%	-7%	31%
CC(C)c1ccc(NC(=O)c2cccn2-c2nnc(N3CCCCC3)s2)cc1	-15%	5%	-29%	·	·
CC(C)C(C(=O)Nc1nccs1)c1ccc(Cl)cc1 (configuration not stated)	-4%	-7%	-16%	?	14µM*
CCOc1cc(NC(=S)NCc2ccco2)c(OCC)cc1NC(=O)CC(C)C	0%	0%	-1%	-16%	?
CN1CCN(c2ccc(Nc3c4ccccc4nc4ccccc34)cc2)CC1	·	·	·	10µM*	-44%
CC(=O)N1CCc2cc(S(=O)(=O)NC3CCCc4ccccc43)ccc21 (configuration not stated)	-7%	6%	-2%	20µM*	?
CC(C)=CCC/C(C)=C/CO/N=C1/C[C@@H](O)[C@@H](O)[C@@H]2[C@@H]3C(=O)N(c4cccc(Oc5ccccc5)c4)C(=O)[C@H]3CC[C@@H]12	-1%[11.5 µM]	-4%[11.6 µM]	-4%[11.6 µM]	-3%[10 µM]	22%[10 µM]
COc1cccc(OC)c1C(=O)Nc1cc(C)nn1-c1nc2ccccc2[nH]1	-6%	?	?	?	3.5µM*
CCN(CC)CCOCCOC(=O)C(CC)(CC)c1ccccc1 (tested in a mixture with another compound)	·	·	·	-15%	1%[10 µM]
CCOC(=O)c1c(-c2ccccc2)csc1NC(=S)NC	-5%	-5%	-30%	1µM*	?
COC(=O)C1CCN(C(c2ccccc2Cl)c2sc3nc(-c4ccco4)nn3c2O)CC1 (configuration not stated)	-9%	-4%	-2%	·	·
CCc1ccccc1NC(=O)C(CCSC)NS(=O)(=O)c1ccc2c(c1)oc(=O)n2C (configuration not stated)	7%	-2%	9%	·	·
CC(C)(C)c1ccc(C(=O)Nc2cccc([N+](=O)[O-])c2)cc1	?	?	7.9µM*[quencher]	-17%	?
COc1cccc(Nc2nc(-c3sc(NC(=O)c4ccccc4)nc3C)cs2)c1	18µM*	8%	32µM*[quencher]	?	25%
COc1ccc(C(=O)NC(=S)Nc2ccc(CN3CCOCC3)cc2)cc1Cl	·	·	·	?	13µM*
C=CCN1C(=O)/C(=C2/C(=O)N(CC(=O)O)c3ccccc32)S/C1=N/c1nccs1	7.1µM*	-19%	?	-6%	-28%
CCOC(=O)Cc1c(C)nc2c(-c3ccccc3)c[nH]n2c1=O	-10%	-1%	-6%	-7%[0.365 µM]	7.9µM*
COc1ccc2nc(/N=C\N(C)C)sc2c1	-12%	2%	3%	-6%	-4%
Cc1occc1C(=O)N=Nc1c(O)n(C)c2ccccc12	?	-4%	5%	-7%	-3%
CC1CCN(C(=S)Nc2ccc(SC(F)F)cc2)CC1	8%	-7%	-4%	11µM*	7.9µM*
CCOC(=O)Cc1csc(NC(=S)NC(=O)c2ccc(F)cc2)n1	0%	-8%	-2%	?	11µM*
SMILES	Tau ThT inhib	Tau fibril FP	Tau fluor cs	Gal4-VP16 FLuc	RORgamma inh
COC(=O)CN1C(=O)C2(C(C#N)=C(N)Oc3n[nH]c(-c4cccs4)c32)c2ccccc21 (configuration not stated)	-8%	-9%	-6%	15%	18%
Cc1cc2c(cc1S(=O)(=O)N(CCN(C)C)Cc1ccco1)OCC(=O)N2	4%	-2%	8%	·	·
COc1cccc(/C=C2\C(=O)C(=O)c3ccccc32)c1	13µM*	2%	-25%	0%	21%
CC(=O)Nc1cccc(C(=O)OC(C(=O)c2ccc(C)c(C)c2)c2ccccc2)c1 (configuration not stated)	5%	16µM*	?	?	19%
Nc1ccc(Nc2nc(-c3cc4ccccc4oc3=O)cs2)cc1	?	13%	8.9µM*[quencher]	21%	-13%
O=C(N/N=C/C=C\c1ccccc1[N+](=O)[O-])c1cc(-c2ccccc2)nc2ccccc12	-8%	?	-18%	2.8µM*	1.6µM*
COc1ccc2oc(=O)c(-c3nc(-c4cc(OC)c(OC)c(OC)c4)no3)cc2c1	-10%	-3%	-9%	·	·
CCOc1ccc2nc(NC(=O)Nc3cccs3)sc2c1	?	?	14µM*[quencher]	-1%	-33%
CCOC(=O)N1CCC(n2c(=S)[nH]c3ccccc3c2=O)CC1	-17%	-3%	-12%	7.1µM*	8.9µM*
CCOC(=O)c1c(-c2ccc(C)o2)csc1NC(=S)NC(=O)c1cccs1	?	?	?	2.5µM*	1.4µM*
CSc1cccc(NC(=S)N(Cc2ccc(C)cc2)Cc2ccccn2)c1	-5%	4%	-25%	-10%	13µM*
CC(C)NC(=S)N/N=C/c1cc(Br)ccc1O	-12%	14%	?	4.5µM*	5µM*
COc1cccc(-c2ccc3c(N)c(C(=O)Nc4ccccc4C)sc3n2)c1	?	-4%	8.9µM*[quencher]	·	·
CC(C)Oc1ccc(CNC(=O)C2COc3ccccc3C2)cc1 (configuration not stated)	-6%	-7%	0%	·	·
O=c1[nH]c(-c2ccccn2)nc2ccccc12	-2%	-3%	0%	7.1µM*	4µM*
CC(=O)N1CCc2cc(S(=O)(=O)CCC(=O)N3CCN(c4cccc(C)c4C)CC3)ccc21	?	-5%	-18%	·	·
CC(C)c1csc(CN2CCC(n3nccc3NC(=O)Cc3ccccc3)CC2)n1	·	·	·	12%	?
C=CCOC(=O)C1=C(C)NC2(O)c3ccccc3C(=O)C12O (configuration not stated)	13µM*	?	-14%	-14%	28%
CS(=O)(=O)N1CCC2(CC1)CN(c1cccc(-c3ccccc3)c1)C2	·	·	·	2%	30%
CCCS(=O)(=O)N1CCCC(C(=O)NCCOC)C1 (configuration not stated)	8%	-7%	-1%	·	·
CSc1ccc(/C=C/c2nc3ccccc3n2S(=O)(=O)c2ccc(Br)cc2)cc1	3%	?	32µM*[quencher]	·	·
O=C(NNS(=O)(=O)c1ccc(Cl)cc1)NC1CCCCC1	-3%	-4%	-2%	2%	10%
COc1cc(C/C=C\c2ccccc2)c(OC)cc1O	20µM*	?	?	?	?
Cc1ccc(NC(=S)NCCc2ccccc2)c(C)c1	5%	-2%	0%	3.5µM*	2µM*
